Experiment [1] is described as follows: P-glycoprotein substrates identified in KB-8-5-11 adenocarcinoma cell line, qHTS therapeutic library screen (AID 1346987). Further: nearly all actives have a fitted effect of over 65% in size. The essentials:
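KB-8-5-11: colchicine-selected sub-line of KB-3-1 over-expressing P-gp; assay medium lacked colchicine. 72 h drug exposure at 37 degree C, CellTiter-Glo.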
For orientation: Quantitative high-throughput screening tests each substance at several concentrations.

Experiment [2] in a line: Primary qHTS for inhibitors of nuclear receptor binding SET domain protein 2 (NSD2) in an isogenic RCH-ACV NSD2 p.E1099K mutant (9B) (AID 1645876). Further: nearly all actives have a fitted effect of over 70% in size.
Experiment [3] concerns the target Glutathione peroxidase 1 (Homo sapiens) (UniProt P07203). The experiment can be described thus: Primary qHTS Assay for Inhibitors of Recombinant Selenoprotein Glutathione Peroxidase 1 (GPX1) (AID 1845191). Further: nearly all actives have a fitted effect of over 65% in size. The essentials: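 10 nM GPX1 + cpd, 30 min RT; start w/ 1 mM GSH, 0.5 mM cumene hydroperoxide, 0.5 mM NADPH, 100 nM GR, 0.01% BSA; buffer 50 mM Tris-HCl pH 7.5, 2 mM EDTA, 150 mM NaCl; Fl 340/450, 0 & 15 min.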

A short description of experiment [4]: Primary qHTS for inhibitors of nuclear receptor binding SET domain protein 2 (NSD2) in an RCH-ACV wild type WT cells (2C) (AID 1645877). Further: nearly all actives have a fitted effect of over 70% in size.
Experiment [5] deals with Catechol O-methyltransferase (Homo sapiens) (UniProt P21964). The experiment can be described thus: Confirmatory Screen for Target Class Profiling of Small Molecule Inhibitors of Methyltransferases (AID 1745852; calls by dose curve). The note with it: MTase-Glo luminescence, SAH detection, recombinant enzyme; measured here: COMT max response; stronger effect = lower value.
In experiment [6] the target is Guanidinoacetate N-methyltransferase (Homo sapiens) (UniProt Q14353). Described as above. The note with it: activity change, negative = inhibition: at 57.3 µM (top of the series) unless noted.
Experiment [7] concerns the target Nicotinamide N-methyltransferase (Homo sapiens) (UniProt P40261). Described as above. The note with it: MTase-Glo luminescence, SAH detection, recombinant enzyme; measured here: NNMT max response; stronger effect = lower value.
For experiment [8], the target named is Phenylethanolamine N-methyltransferase (Homo sapiens) (UniProt P11086). The experiment is described as above. Conditions: MTase-Glo luminescence, SAH detection, recombinant enzyme; measured here: PNMT max response; stronger effect = lower value.

Results filed as inconclusive are left out. The source made the active and inactive calls. Unless noted, the call rests on the fitted dose curve; in most records, active means well fitted curve in the direction sought with a large enough effect; inconclusive means small, poorly fitted or top-dose-only effect, or another doubt; inactive means no such curve, though single readings can be large; an effect the other way counts as inactive or inconclusive.
Potency means the concentration at half of the fitted maximal effect.

Glutathione peroxidase 1 (Homo sapiens), sequence (P07203 whole entry, looked up): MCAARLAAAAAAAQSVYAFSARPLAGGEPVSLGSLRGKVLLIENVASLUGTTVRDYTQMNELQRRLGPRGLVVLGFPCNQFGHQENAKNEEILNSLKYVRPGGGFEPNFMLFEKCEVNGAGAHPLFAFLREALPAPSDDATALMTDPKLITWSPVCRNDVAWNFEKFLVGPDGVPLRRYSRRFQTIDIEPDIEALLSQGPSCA
Phenylethanolamine N-methyltransferase (Homo sapiens), sequence (P11086 whole entry, looked up): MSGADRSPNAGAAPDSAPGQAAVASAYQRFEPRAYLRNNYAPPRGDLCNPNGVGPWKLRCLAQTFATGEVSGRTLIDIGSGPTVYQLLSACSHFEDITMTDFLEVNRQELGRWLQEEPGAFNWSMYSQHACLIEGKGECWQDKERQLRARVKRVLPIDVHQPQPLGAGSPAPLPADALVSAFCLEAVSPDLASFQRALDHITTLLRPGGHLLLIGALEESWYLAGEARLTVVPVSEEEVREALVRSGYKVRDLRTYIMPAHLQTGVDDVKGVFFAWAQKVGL
Nicotinamide N-methyltransferase (Homo sapiens), sequence (P40261 whole entry, looked up): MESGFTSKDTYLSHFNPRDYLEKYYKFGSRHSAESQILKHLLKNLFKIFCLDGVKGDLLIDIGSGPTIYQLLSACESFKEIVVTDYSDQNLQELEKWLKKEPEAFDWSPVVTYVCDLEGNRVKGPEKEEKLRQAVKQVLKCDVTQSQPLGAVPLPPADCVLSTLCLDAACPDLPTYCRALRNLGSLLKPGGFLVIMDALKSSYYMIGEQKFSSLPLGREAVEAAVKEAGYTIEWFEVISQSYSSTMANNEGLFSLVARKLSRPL
Catechol O-methyltransferase (Homo sapiens), sequence (P21964 whole entry, looked up): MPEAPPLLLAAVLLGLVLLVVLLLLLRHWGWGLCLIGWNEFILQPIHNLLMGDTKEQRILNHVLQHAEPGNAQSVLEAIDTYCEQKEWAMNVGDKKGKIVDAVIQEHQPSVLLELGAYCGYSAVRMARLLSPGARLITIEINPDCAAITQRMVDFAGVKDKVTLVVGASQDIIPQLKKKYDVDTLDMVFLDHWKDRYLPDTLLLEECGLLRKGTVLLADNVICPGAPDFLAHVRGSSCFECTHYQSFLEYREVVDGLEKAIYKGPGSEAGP

In the case of `COc1cc(OC)c(/C=C2\C(=O)Nc3ccccc32)c(OC)c1`, the Potency in experiment [1] was 0.92 µM (active); in experiment [2], 1.03 µM (active). In experiment [3], the Potency result is “inactive”.

On to `CC/C(=C(/CC)c1ccc(O)c(CN(CC)CC)c1)c1ccc(O)c(CN(CC)CC)c1`, for which the Potency in experiment [1] was 14.6 µM (active); in experiment [2], 9.2 µM (active); in experiment [4], 16.4 µM (active). Further, the Potency entry in experiment [3] is “inactive”.

As for `Cc1cc(-c2ccc(/C=C3\SC(=Nc4ccc(Cl)c(C(=O)O)c4)NC3=O)o2)c([N+](=O)[O-])cc1C`, the Potency result in experiment [1], in experiment [2] and in experiment [4] was “inactive” in each case. The Potency in experiment [3] is 20.2 µM (active).

`c1nc(NCC2CCOC2)c2cc(-c3ccc4c(c3)OCO4)ccc2n1` (stereo not drawn): the Potency entry in experiment [1] and in experiment [3] was “inactive” each time. The Potency in experiment [2] is 16.4 µM (active); in experiment [6], 42.9 µM (active). The activity is -39.2% in experiment [5], -29.1% in experiment [7] and -63.5% in experiment [8].

For the compound `Cn1c(CNc2cccc(C(=O)NCc3ccccc3C(F)(F)F)c2)nnc1-c1ccncc1`, the Potency result in experiment [1] and in experiment [3] was “inactive” throughout. For the same compound, in experiment [4], the Potency is 10.3 µM (active).

On to `CC(C)(C)n1nc(-c2cccc3ccccc23)c2c(N)ncnc21`, for which the Potency result in experiment [1] and in experiment [3] was “inactive” each time.
